AmpC detergent = inhibitors of E. coli AmpC beta-lactamase with detergent | P00811 | AID 485294 | AmpC hydrolysis of nitrocefin, absorbance 480 nm, 0.01% Triton | Potency, µM (top dose mostly 114 µM), most hits filed as inhibitors | actives 0.041% (n = 370,000); further: nearly all actives have a fitted effect of over 25% in size
Target sequence (P00811 whole entry, looked up): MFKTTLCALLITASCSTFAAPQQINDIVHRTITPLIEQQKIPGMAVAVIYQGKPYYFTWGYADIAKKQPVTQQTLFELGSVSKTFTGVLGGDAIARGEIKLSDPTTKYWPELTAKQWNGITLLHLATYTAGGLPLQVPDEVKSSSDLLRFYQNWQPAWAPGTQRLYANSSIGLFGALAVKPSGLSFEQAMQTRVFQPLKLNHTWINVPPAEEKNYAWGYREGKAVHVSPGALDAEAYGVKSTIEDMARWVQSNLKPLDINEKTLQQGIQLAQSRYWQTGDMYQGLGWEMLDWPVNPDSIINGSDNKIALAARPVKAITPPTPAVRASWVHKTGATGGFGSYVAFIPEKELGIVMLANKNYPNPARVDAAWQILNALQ
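20 mM phosphate pH 7.0 + 0.01% (detergent screen) or 0.0001% Triton X-100; 5.3 nM AmpC reagent; cpd preinc 15 min RT; nitrocefin (800 uM stock) to start; A480 q20 s × 4 min; Activity was normalised to no-enzyme and no-compound control wells.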
AmpC inh no detg = blocks E. coli AmpC beta-lactamase in detergent-free assay. P00811. AmpC nitrocefin hydrolysis, absorbance 480 nm, 0.0001% Triton. Potency, µM (doses to about 57.1 µM), actives largely listed as inhibitors. actives 0.52% (n = 330,000). AID 485341; further: nearly all actives have a fitted effect of over 20% in size
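AmpC (5.3 nM in the dispensed reagent) in 20 mM phosphate pH 7.0 with 0.01% (detergent screen) or 0.0001% Triton X-100 was preincubated with compounds for 15 min at room temperature. Nitrocefin was then added from an 800 uM solution, and hydrolysis was followed at 480 nm.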
Vaccinia Venus = inhibitors of vaccinia virus (Venus reporter); Vaccinia virus Venus reporter expression, fluorescence; Potency, µM (series often up to 36.5 µM), usual class: inhibitors; actives 0.46% (n = 330,000); AID 720580; calls by dose curve; tested in A549 cells; further: nearly all actives have a fitted effect of over 30% in size
Vaccinia mCherry = inhibitors of vaccinia virus infection (mCherry reporter signal). Vaccinia virus mCherry reporter infection, fluorescence. Potency, µM (titrated, usually from 36.5 µM), hits mostly inhibitors. actives 0.63% (n = 310,000). AID 720579; calls by dose curve; tested in A549 cells; further: nearly all actives have a fitted effect of over 35% in size
SARS PLpro yeast = blocks SARS-CoV papain-like protease in a yeast assay; Potency, µM (titrated, usually from 32.9 µM), actives largely listed as activators; actives 0.19% (n = 330,000); S. cerevisiae expressing SARS-CoV PLpro, growth rescue; calls by dose curve; further: nearly all actives have a fitted effect of over 55% in size
Large screens that a line does not name were inactive. The list is not random: actives were taken first. Their share in the collection is about 1.3%. Unless noted, the call rests on the fitted dose curve; in most records, active means well fitted curve in the direction sought with a large enough effect; inconclusive means small, poorly fitted or top-dose-only effect, or another doubt; inactive means no such curve, though single readings can be large; an effect the other way counts as inactive or inconclusive.

O=C(CN1CCN(c2ccccc2F)CC1)c1c[nH]c2ccc(F)cc12	none (no result: Vaccinia Venus, Vaccinia mCherry)
COc1ccc(C/C(C)=N/NC(=S)Nc2ccccc2)cc1	SARS PLpro yeast 11µM (no result: Vaccinia Venus, Vaccinia mCherry)
Cc1cc(C)cc(CN2CCOc3ccc(CN4CCC(O)(c5cccnc5)CC4)cc3C2)c1	none (no result: AmpC detergent, AmpC inh no detg, SARS PLpro yeast)
COC(=O)Nc1ccc(S(=O)(=O)Nc2ccc(C)cc2)cc1	AmpC detergent inconclusive (no result: Vaccinia Venus, Vaccinia mCherry)
CCc1cccc(C)c1Nc1c(-c2ccc(N3CCOCC3)cc2)nc2ncccn12	none (no result: AmpC inh no detg, SARS PLpro yeast)
O=C(Nc1cccnc1Cl)c1cnn2c1NC(=C1CC1)C=C2C(F)F	none (no result: AmpC detergent, AmpC inh no detg, SARS PLpro yeast)
COC1=CC(=O)OC(c2ccc(C#N)cc2)C1 (configuration not stated)	none (no result: AmpC detergent, AmpC inh no detg, SARS PLpro yeast)
O=C(N/N=C(\Cc1ncc[nH]1)c1ccccc1)c1ccncc1	Vaccinia Venus inconclusive, Vaccinia mCherry 10µM
O=C1N[C@@H](Cc2ccccc2)COC(=O)[C@H](Cc2ccc(F)cc2)CC/C=C/C[C@@H]1CC(=O)N(CCO)Cc1ccccc1	Vaccinia Venus inconclusive, Vaccinia mCherry inconclusive (no result: AmpC detergent)
COc1cccc(CNC(=O)c2c(OC)cc(=O)n3c2CCN(C(=O)c2ccccc2Cl)CC3)c1	none (no result: AmpC detergent, AmpC inh no detg, SARS PLpro yeast)
COc1cc(C(=O)NC(c2ccc(Cl)cc2)c2cc(Cl)c3cccnc3c2O)cc(OC)c1OC (configuration not stated)	Vaccinia Venus inconclusive, Vaccinia mCherry 16µM (no result: AmpC inh no detg, SARS PLpro yeast)
COC(=O)c1ccc(COC(=O)C(NC(=O)Cc2ccccc2)C(C)C)cc1 (configuration not stated)	none
COc1ccc(N=C2NC(=O)/C(=C\c3ccco3)S2)cc1	none
COc1cccc2ccc(CN3CCC4(CC3)c3ccccc3[C@@H](NC(=O)c3ccccc3)[C@@H]4O)nc12	none (no result: AmpC detergent, AmpC inh no detg, SARS PLpro yeast)
C=C1[C@@H](O)[C@H](Cc2ccccc2)N(Cc2ccccc2Br)S1(=O)=O	Vaccinia Venus 10µM, Vaccinia mCherry 10µM (no result: AmpC detergent, AmpC inh no detg, SARS PLpro yeast)
COc1ccc(N2CCN(c3cc(=O)n(Cc4ccc(F)cc4)c(=O)[nH]3)CC2)cc1	AmpC detergent inconclusive
CCc1ccc(-c2nc3c(=O)n(C)c(=O)nc-3n(CC)n2)cc1	Vaccinia Venus 11µM, Vaccinia mCherry 5.6µM (no result: AmpC detergent, AmpC inh no detg, SARS PLpro yeast)
NC(c1ccccc1)c1csc(NC(=O)Nc2cccc(Cl)c2)n1 (configuration not stated)	Vaccinia Venus 10µM (no result: AmpC detergent, AmpC inh no detg, SARS PLpro yeast)
COC(=O)c1ccccc1NC(=O)CSc1nc2sc3c(c2c(=O)[nH]1)CCCC3	none (no result: AmpC inh no detg, SARS PLpro yeast)
O=C(NC(c1ccc(Cl)cc1)c1c(O)ccc2ccccc12)c1ccccc1 (configuration not stated)	Vaccinia Venus inconclusive, Vaccinia mCherry 10µM
COc1cccc(CC2(CO)CCCN(Cc3ccc(C)s3)C2)c1 (configuration not stated)	none
CCOC(=O)c1c(-c2ccccc2)oc2ccc(OCC(O)CNCCN(C)C)cc12 (configuration not stated)	Vaccinia Venus inconclusive, Vaccinia mCherry 11µM
O=C(CCl)Nc1cccc(-c2cnc3ccccc3n2)c1	Vaccinia Venus inconclusive, Vaccinia mCherry 11µM, SARS PLpro yeast inconclusive
COc1ccccc1CNC(=O)CCC1N=C2c3ccccc3N=C(SCc3cccc(Cl)c3)N2C1=O (configuration not stated)	Vaccinia Venus inconclusive, Vaccinia mCherry 4µM (no result: AmpC inh no detg, SARS PLpro yeast)
Fc1ccc(C2=Nc3cccc4cccc(c34)N2)cc1	none
Cc1c2ccncc2c(C)c2c1[nH]c1ccccc12	Vaccinia Venus 10µM, Vaccinia mCherry 11µM
O=c1cc(N2CCN(c3ccc(F)cc3)CC2)[nH]c(=O)n1Cc1ccc(F)cc1	AmpC inh no detg 25µM
C=C1C(=O)O[C@H]2C[C@H]1[C@@H](OC(C)=O)C/C(C)=C/CC/C(C)=C\CC[C@]2(C)O	Vaccinia Venus 10µM, Vaccinia mCherry 10µM (no result: AmpC detergent, AmpC inh no detg, SARS PLpro yeast)
COc1cccc(CNC(=O)c2ccc3c(c2)nc2n3CCOC2)c1	none (no result: AmpC inh no detg, SARS PLpro yeast)
COc1ccc(N(CC(=O)NCc2ccccc2)S(=O)(=O)c2c(C)nn(C)c2C)cc1	AmpC detergent inconclusive, AmpC inh no detg 8.9µM
O=c1[nH]c(NC2CCCCC2)c([N+](=O)[O-])c(=O)[nH]1	AmpC detergent 89µM
CCOC(=O)c1cc(C(=O)c2cc(Cl)ccc2O)coc1=N	AmpC inh no detg 5µM
c1coc(-c2ccccc2CN2CCOc3ccc(CN4CCOCC4)cc3C2)c1	none (no result: AmpC detergent, AmpC inh no detg, SARS PLpro yeast)
Cc1nccc2c1[nH]c1ccccc12	none
O=C(N/N=C/c1c(O)ccc2ccccc12)c1cccc(C(F)(F)F)c1	Vaccinia Venus inconclusive, Vaccinia mCherry 3.5µM, SARS PLpro yeast 4µM
O=C(Nc1cccc(NC(=O)c2ccc([N+](=O)[O-])o2)c1)c1ccco1	Vaccinia Venus inconclusive, Vaccinia mCherry 13µM
CCn1cc(C(=O)NCc2ccc3c(c2)OCO3)c(=O)c2cc(F)c(N3CCN(C(=O)c4ccco4)CC3)cc21	Vaccinia Venus 13µM, Vaccinia mCherry 11µM
C#CCOCCOCCOCCNc1nc(N2CCN(C(=O)CCCCCCCCCCNC(=O)Cn3cc(C[C@@H](C)O)nn3)CC2)nc(N2CCN(C(=O)CCCCCCCCCCNC(=O)[C@H](CCCN=C(N)N)n3cc(C[C@@H](C)CC)nn3)CC2)n1	AmpC detergent inconclusive, Vaccinia Venus 11µM
CCCN(CCC)c1nc(Cl)nc(NCc2ccco2)n1	AmpC inh no detg 0.16µM (no result: Vaccinia Venus, Vaccinia mCherry)
CCOC(=O)c1c(-c2ccccc2)oc2ccc(OCC)cc12	Vaccinia mCherry inconclusive
C#CCOCCOCCOCCNc1nc(N2CCN(C(=O)CCCCCCCCCCNC(=O)Cn3cc(C[C@@H](C)O)nn3)CC2)nc(N2CCN(C(=O)CCCCCCCCCCNC(=O)[C@H](CCCCN)n3cc(CCCC(=O)O)nn3)CC2)n1	none
COc1cccc(CC2(CO)CCCN(Cc3[nH]c4ccc(C)cc4c3C)C2)c1 (configuration not stated)	Vaccinia Venus inconclusive, Vaccinia mCherry 11µM
COc1ccc(CN2C[C@H]3CCCN3c3cc(Br)ccc3S2(=O)=O)cc1	AmpC inh no detg 20µM, Vaccinia mCherry inconclusive (no result: AmpC detergent)
CCCn1c2ccccc2c2nnc(SCC(=O)Nc3ncccn3)nc21	Vaccinia Venus 11µM (no result: Vaccinia mCherry)
CC1(C)CC2CC(C)(CN2Cc2cccc([N+](=O)[O-])c2)C1 (configuration not stated)	AmpC detergent inconclusive (no result: Vaccinia Venus, Vaccinia mCherry)
CS(=O)(=O)c1ccc(-c2ccc3c(c2)CC(CNC(=O)C2(N4CCOCC4)CCCCC2)O3)cc1 (configuration not stated)	Vaccinia Venus inconclusive (no result: AmpC detergent, AmpC inh no detg, SARS PLpro yeast)
